Marburg entry inh = inhibitors of Marburg virus binding or cell entry | AID 540276 | Potency, µM (series often up to 37.8 µM), inactives show top-dose activity change, negative = inhibition, most hits filed as inhibitors | Marburg virus pseudotyped entry inhibition, cell reporter | actives 1.8% (n = 300,000); calls by dose curve; tested in HEK293 cells; note: potency is the fitted concentration of half-maximal effect
HCMV antiviral = inhibitors of human cytomegalovirus | activity change, negative = inhibition, % at 57.5 µM | actives 4.5% (n = 410,000) | HFF cells, HCMV-luciferase reporter, 72 h; hits give low values | AID 1259415; in the data active = activity change below about -60%; inconclusive = no clear call, values can overlap the other calls; inactive = above about -39%
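Two compound doses tested in HFFs infected with HCMV-luciferase, MOI 1 PFU/cell, 72 h at 37C. Lysate luminescence read with OneGlo; data normalized against buffer-only and 10uM Salinomycin inhibitor controls.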
FMDV antiviral = foot and mouth disease virus antiviral activity; FMDV antiviral cell-based qHTS; Potency, µM (doses to about 57.9 µM), inactives show at the top dose activity change, negative = inhibition, most hits filed as inhibitors; actives 1.2% (n = 410,000); AID 1159524; calls by dose curve; tested in HEK293T cells; note: read-out not given here; potency is the fitted concentration of half-maximal effect; nearly all actives have a fitted effect of over 45% in size
HCV inh = inhibitors of hepatitis C virus infection | actives 3.4% (n = 340,000) | Huh7.5.1 HCVcc-Cre infection, luciferase reporter, 44 h | Potency, µM (titrated, usually from 41.8 µM), for the others: at the highest dose activity change, negative = inhibition, most hits filed as inhibitors; note: potency is the fitted concentration of half-maximal effect
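Luciferase read-out (15 sec integration) after a 15 min room-temperature substrate step quantifies HCVcc-Cre infection. Cells, 1,000 per well, had compound added 4 h post-plating, then virus at ~0.5 moi, and were cultured 44 h.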
Lassa entry inh = inhibitors of Lassa virus binding or cell entry | actives 1.2% (n = 300,000) | Lassa virus pseudotype entry inhibition, cell reporter | Potency, µM (highest dose often 37.9 µM), without a hit: top-dose activity change, negative = inhibition, most hits filed as inhibitors | AID 540256; calls by dose curve; tested in HEK293 cells; note: potency is the fitted concentration of half-maximal effect; nearly all actives have a fitted effect of over 50% in size
FBPA Giardia inh = blocks Giardia fructose-bisphosphate aldolase activity; actives 0.71% (n = 290,000); AID 2451; purified Giardia FBPA; Potency, µM (top dose mostly 59.6 µM), for the others: at the highest dose activity, negative = inhibition, usual class: inhibitors; A8B2U2; note: potency is the fitted concentration of half-maximal effect; nearly all actives have a fitted effect of over 55% in size
Target sequence (A8B2U2 whole entry, looked up): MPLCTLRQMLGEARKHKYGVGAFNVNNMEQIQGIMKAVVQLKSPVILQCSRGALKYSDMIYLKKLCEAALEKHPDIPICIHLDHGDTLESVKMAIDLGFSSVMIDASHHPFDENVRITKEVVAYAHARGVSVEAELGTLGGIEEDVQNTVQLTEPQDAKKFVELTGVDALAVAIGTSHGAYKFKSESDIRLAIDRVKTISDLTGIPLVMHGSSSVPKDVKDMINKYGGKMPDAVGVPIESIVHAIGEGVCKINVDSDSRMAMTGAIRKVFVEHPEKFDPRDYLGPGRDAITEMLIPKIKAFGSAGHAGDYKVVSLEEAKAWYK
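40 nM FBPA preincubated 10 min at RT with compound (up to 57.5 uM final), then substrate plus GAPDH/TPI/NAD/arsenate coupling and diaphorase/resazurin added. Fluorescence read after 20 min at RT, 525/598 nm.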
* marks the source's active call; other numbers are inactive results; ? = inconclusive; · = not tested or not shown; + = active, no number; ! = not confirmed by another sample; [ ] = remark or other dose. Hits are enriched below; roughly 8.3% of the tested compounds scored in any of these assays. Unless noted, calls come from the whole dose curve; as a rule, active = well fitted curve in the direction sought with a large enough effect; inconclusive = small, poorly fitted or top-dose-only effect, or another doubt; inactive = no such curve, though single readings can be large; an effect the other way counts as inactive or inconclusive. % is set by controls: 0 for no effect and ±100 for the full control effect.

SMILES	Marburg entry inh	HCMV antiviral	FMDV antiviral	HCV inh	Lassa entry inh	FBPA Giardia inh
CCCN1CCCC(c2cccc(S(C)(=O)=O)c2)C1 (centres undefined)	·	·	-20.3%	·	·	-0.8%
Cc1ccc(C(=O)CC2(O)C(=O)N(CCc3ccccc3)c3ccc(Cl)cc32)cc1 (centres undefined)	-16.2%[46.1 µM]	-103.8*	-23.3%	·	?	·
Cc1ccc(C(=O)OCC(=O)NC2CCCC2)cc1C	?	-78.4*	24.8%	13.2%	-20.6%	4.1%
COC1=C(C(=O)c2ccccc2)C(=O)[C@@]2(CC=C(C)C)CC(C#N)C[C@@]1(CC=C(C)C)C2=O (some centres undefined)	-16.4%[14.2 µM]	·	·	·	-36.0%[14.3 µM]	·
CCC(=NCC1CCCO1)c1c(O)n(Cc2ccccc2)c(=O)[nH]c1=O (centres undefined)	12.8%	18.9	?	13.8%	1.64µM*	11.4%
O=c1[nH]c(CN2CCN(c3ccc([N+](=O)[O-])cc3)CC2)nc2ccsc12	-27.8%	12.8	31.6µM*	?	-2.3%	-20.7%
COc1cc(Nc2ncc3c(C)nc(-c4cccc(Oc5ccccc5)c4)n3n2)cc(OC)c1OC	·	·	·	·	3.15µM*	·
Cc1ccc(OCC(=O)c2cc(C)n(-c3ccccc3)c2C)c([N+](=O)[O-])n1	?	-98.6*	?	?	?	-16.7%
Cc1ccc2[nH]c(=O)c3cc(C(=O)N(C)Cc4ccco4)sc3c2c1	·	-7.9	16.4%	?	·	-5.9%
O=C(NCCc1ccccn1)C1CC12CCN(C(=O)c1cccc(C(F)(F)F)c1)CC2 (centres undefined)	·	·	-4.3%	·	·	·
CCN(CC)C(=O)c1oc2ccc(S(=O)(=O)N3CC(C)CC(C)C3)cc2c1C (centres undefined)	?	-87.9*	-28.2%	3.55µM*	?	1.3%
O=C(CSCC(=O)N1CCCCC1)Nc1nc(-c2ccc(Cl)s2)cs1	·	45.9	0.1%	-14.0%	·	-4.2%
O=C1NC2(CCCCCC2)C(=O)N1Cc1cccc(Cl)c1	-22.5%[46.1 µM]	-20.1	?	7.5%	9.8%[46.1 µM]	0.0%
Cc1cc(NC(=O)CCc2nc3cccnc3n2-c2ccccc2)ccc1Br	?	-35.0	?	·	?	·
CN(CCC#N)C(=O)COC(=O)c1c2c(nc3ccccc13)/C(=C\c1ccco1)CC2	?	?	16.4%	12.6µM*	?	·
COc1ccc(OC)c(CNc2ncnc3c2nc2n3CCCC2)c1	·	-30.6	-5.1%	·	?	·
COc1ccc(N2CCN(Cc3nc4ccsc4c(=O)[nH]3)CC2)cc1	6.5%	3.2	-9.1%	-3.7%	-0.7%	-24.6%
COc1ccc2c(c1)C(=O)[C@H](OC(=O)N[C@H](C)C1CCCCC1)[C@@H](c1ccc(OC)c(Br)c1)O2	·	·	·	·	·	-0.3%
NS(=O)(=O)c1ccc(CCNC(=O)c2ccc([N+](=O)[O-])s2)cc1	?	-100.0*	0.0%	?	?	-20.3%
O=C(CCNS(=O)(=O)c1ccccc1C(F)(F)F)N1CCCCCCC1	·	-17.5	8.8%	6.1%	·	·
CCCNC(=O)[C@H]1O[C@@H]1C(=O)N[C@H](C(=O)N1CCC[C@H]1C(=O)OC)[C@@H](C)CC	·	·	-15.2%	·	·	·
CCN1CCN(c2ccc(NC(=O)COc3ccccc3Cl)cc2)CC1	?	-6.2	-8.7%	-2.5%	3.0%	0.5%
Cc1cc(OCc2cn(CC(=O)c3ccc(O)cc3)nn2)cc(C)c1C	·	·	·	·	-18.3%[46.1 µM]	·
O=C(c1cccc(F)c1)N(Cc1cc2cc3c(cc2nc1N1CCOCC1)CCC3)CC1CCCO1 (centres undefined)	·	·	-14.3%	·	·	·
CCOC(=O)c1ccc(NC(=O)Nc2ccon2)cc1	·	+	13.1%	-0.9%	·	3.1%
SMILES	Marburg entry inh	HCMV antiviral	FMDV antiviral	HCV inh	Lassa entry inh	FBPA Giardia inh
O=C(NCc1cc(C(F)(F)F)ccc1Cl)c1cccc2c1C(=O)c1ccc(N3CCC(N4CCCCC4)CC3)cc1S2(=O)=O	·	-101.3*	0.0%	·	·	·
CCCN(CCC)C(=O)/C=C/c1cccc([N+](=O)[O-])c1	0.1%	11.0	-18.9%	14.3%	·	1.0%
CCOc1ccc(NC(=O)CNC(=O)c2nn(-c3ccc(OC)cc3)c(=O)c3ccccc23)cc1	-20.9%[46.1 µM]	-64.7*	-19.3%	-4.8%	·	-6.1%
O=[N+]([O-])NC1=NCN(Cc2ccco2)CN1Cc1ccco1	0.282µM*	?	-4.3%	?	8.8%	3.8%
Cc1c(C(=O)Nc2ccc(C(C)C)cc2)sc2nc3n(c(=O)c12)CCC3	·	?	?	·	0.2%[46.1 µM]	·
COc1cccc(N2CCN(C(=O)CCc3c(C)nc4c(c3C)c(=O)n(C)c(=O)n4C)CC2)c1	16.5%[46.1 µM]	19.6	0.0%	·	17.0%[46.1 µM]	·
COc1ccccc1CNc1nc(NCc2cccc(OC)c2OC)c2sccc2n1	·	-82.6*	39.8µM*	·	·	·
O=C(Oc1ccc([N+](=O)[O-])cc1)c1cc(-c2ccccc2)nc2ccccc12	0.5%	-6.6	20µM*	1.6%	5.3%	5.8%
COC(=O)[C@H](Cc1ccccc1)N1Cc2ccccc2Oc2cc(Br)ccc2S1(=O)=O	·	-32.2	·	·	·	·
C=C(C)c1cccc(C(C)(C)NC(=O)NCc2ccc(OC)c(OC)c2)c1	?	-34.6	-15.6%	11.2µM*	0.4%	5.2%
CCN(CC)CC(O)CN1CCCCc2nc(C)c(C)cc21 (centres undefined)	-8.4%[14.2 µM]	·	·	·	·	·
CC1(C)C[C@@H](O)[C@]2(C)CC[C@]3(C)C(=CCC4[C@@]5(C)CC[C@H](O)[C@](C)(CO)C5CC[C@]43C)[C@@H]2C1 (some centres undefined)	·	3.6	-24.1%	24.3%	·	·
O=C(NC1CCC1)O[C@H]1CC[C@@]23CCCN2C(=O)CCC[C@H]3[C@H]1Cc1ccccc1	·	-20.5	·	·	·	·
Cc1ccc(C)c(Cn2c(=O)n(CCCCC(=O)NCc3ccc4c(c3)OCO4)c(=O)c3ccccc32)c1	?	3.9	-10.8%	·	-13.6%[46.1 µM]	·
C[C@H]1CCC/C=C/[C@@H]2C[C@H](O)C[C@H]2[C@H](O)[C@H](S(=O)c2ccc(O)cc2)CC(=O)O1 (some centres undefined)	?	-98.8*	-18.9%	0.562µM*	1.26µM*	·
